Calls of active or inactive are those of the source. Rule for the calls: active = hit-call score of the fitted dose curve at least 0.9, where 1 is the maximum; inactive = score below 0.9.

In general, AC50 refers to the midpoint of the concentration-response curve, whichever way the signal moves.

Common to all, as to conditions: mRNA level, 48 h; actives raise or lower the signal
Read-out in test [1]: ABC Transporter (ABCC2), ABCC2 (gene 1244)
Kind of test: LTEA_HepaRG_ABCC2: Life Technologies and Expression Analysis (LTEA) Assay for ABC Transporter (ABCC2) using HepaRG (AID 2283464). The essentials:
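Gene expression of ABCC2 was determined by qRT-PCR in HepaRG cells exposed 48 h to chemicals (highest 100 uM, half-log dilutions). Activity was fitted in both directions relative to 0.5% DMSO vehicle.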

Read-out in test [2]: Broad substrate specificity ATP-binding cassette transporter ABCG2 (Homo sapiens) (UniProt Q9UNQ0)
The test is described as follows: LTEA_HepaRG_ABCG2: Life Technologies and Expression Analysis (LTEA) Assay for ABC Transporter (ABCG2) using HepaRG (AID 2283465). The essentials: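 HepaRG, 48 h exposure, 8-pt half-log series from 100 uM, 0.5% DMSO vehicle, duplicates. Readout: ABCG2 transcript by qRT-PCR (Fluidigm array), housekeeping-normalized; bidirectional curve fit relative to DMSO baseline.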

Read-out in test [3]: Peroxisomal acyl-coenzyme A oxidase 1 (ACOX1) gene, ACOX1 (gene 51)
Kind of test: LTEA_HepaRG_ACOX1: Life Technologies and Expression Analysis (LTEA) Assay for Peroxisomal acyl-coenzyme A oxidase 1 (ACOX1) gene using HepaRG (AID 2283467). The essentials: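 HepaRG, 48 h chemical exposure, 8-pt half-log series from 100 uM top, 0.5% DMSO vehicle, duplicates. Readout: ACOX1 mRNA by Fluidigm qRT-PCR, housekeeping-normalized; bidirectional fit vs DMSO baseline.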

Read-out in test [4]: Alkaline Phosphatase, Placental (ALPP) gene, ALPP (gene 250)
Kind of test: LTEA_HepaRG_ALPP: Life Technologies and Expression Analysis (LTEA) Assay for Alkaline Phosphatase, Placental (ALPP) gene using HepaRG (AID 2283468). The essentials: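 Expression of ALPP was quantified by qRT-PCR against three housekeeping genes in human HepaRG cultures treated for 48 h with an eight-point concentration series up to 100 uM. Activity in either direction was fitted relative to 0.5% DMSO.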

Read-out in test [5]: Bcl-2 (BAD) gene, BAD (gene 572)
The test is described as follows: LTEA_HepaRG_BAD: Life Technologies and Expression Analysis (LTEA) Assay for Bcl-2 (BAD) gene using HepaRG (AID 2283469). The essentials:
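HepaRG, 48 h exposure, 8-pt half-log curve from 100 uM in 0.5% DMSO, duplicates. Readout: TaqMan qRT-PCR for BAD mRNA, housekeeping-normalised (ACTB/GAPDH/POLR2A); gain or loss fitted against DMSO baseline.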

Read-out in test [6]: Bcl-2 (BAX) gene, BAX (gene 581)
Kind of test: LTEA_HepaRG_BAX: Life Technologies and Expression Analysis (LTEA) Assay for Bcl-2 (BAX) gene using HepaRG (AID 2283470). The essentials: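 Cells were thawed, plated for 48 h, moved to serum-free induction medium and dosed for 48 h (highest concentration 100 uM, half-log steps, 0.5% DMSO). Total RNA was then analysed for BAX expression by qRT-PCR.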

Read-out in test [7]: adenosine kinase (ADK) gene, ADK (gene 132)
Kind of test: LTEA_HepaRG_ADK: Life Technologies and Expression Analysis (LTEA) Assay for adenosine kinase (ADK) gene using HepaRG (AID 2283471). The essentials:
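ADK expression quantified by qRT-PCR, normalised to three housekeeping genes, after 48 h exposure of HepaRG cells to eight concentrations (top 100 uM, half-log steps, duplicate, 0.5% DMSO). Up- or down-regulation fitted relative to vehicle.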

Read-out in a further test: BCL2L11 (gene 10018)
The test is described as follows: LTEA_HepaRG_BCL2L11: Life Technologies and Expression Analysis (LTEA) Assay for Bcl-2 (BCL2L11) gene using HepaRG (AID 2283473). The essentials:
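Cells were plated, cultured 48 h, switched to serum-free induction medium, then dosed in duplicate for 48 h at eight half-log concentrations up to 100 uM. Lysates underwent RNA isolation and TaqMan qRT-PCR; gain or loss versus DMSO was fitted.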

Read-out in test [8]: Apolipoprotein A-V (APOA5) gene, APOA5 (gene 116519)
The test is described as follows: LTEA_HepaRG_APOA5: Life Technologies and Expression Analysis (LTEA) Assay for Apolipoprotein A-V (APOA5) gene using HepaRG (AID 2283474). The essentials: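 Human liver HepaRG cells are treated 48 h with test chemicals (100 uM top, half-log dilutions, 0.5% DMSO). APOA5 mRNA induction or loss is measured by qRT-PCR relative to vehicle.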

Read-out in test [9]: Apoptosis regulator Bcl-2 (Homo sapiens) (UniProt P10415)
The test is described as follows: LTEA_HepaRG_BCL2: Life Technologies and Expression Analysis (LTEA) Assay for Bcl-2 gene using HepaRG (AID 2283475). The essentials: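 Plated human HepaRG cells are exposed to test chemicals for 48 h across eight concentrations from 100 uM downward in half-log steps (0.5% DMSO). BCL2 expression is then measured by qRT-PCR with housekeeping normalisation and fitted bidirectionally against vehicle.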

Read-out in test [10]: Bcl-2 (BID) gene, BID (gene 637)
Kind of test: LTEA_HepaRG_BID: Life Technologies and Expression Analysis (LTEA) Assay for Bcl-2 (BID) gene using HepaRG (AID 2283476). The essentials:
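Cells are plated, cultured 48 h, switched to serum-free induction medium, then dosed 48 h (100 uM top, half-log steps, 0.5% DMSO). RNA is isolated and BID expression read by qRT-PCR.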

Read-out in the next test: Caspase-3 (Homo sapiens) (UniProt P42574)
Kind of test: LTEA_HepaRG_CASP3: Life Technologies and Expression Analysis (LTEA) Assay for cysteine-aspartic acid protease (CASP3) using HepaRG (AID 2283477). The essentials:
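In HepaRG liver cells dosed for 48 h at up to 100 uM (eight-point, duplicate), CASP3 expression changes are scored by qRT-PCR. Activity is fitted in both directions with 0.5% DMSO as baseline.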

Read-out in test [11]: Cytochrome P450 (CYP1A2), CYP1A2 (gene 1544)
The test is described as follows: LTEA_HepaRG_CYP1A2: Life Technologies and Expression Analysis (LTEA) Assay for Cytochrome P450 (CYP1A2) using HepaRG (AID 2283479). The essentials: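 Assesses CYP1A2 mRNA in human HepaRG liver cells after 48 h chemical exposure at up to 100 uM. Values come from qRT-PCR with bidirectional curve fitting relative to DMSO.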

Read-out in test [12]: cysteine-aspartic acid protease (CASP8), CASP8 (gene 841)
The test is described as follows: LTEA_HepaRG_CASP8: Life Technologies and Expression Analysis (LTEA) Assay for cysteine-aspartic acid protease (CASP8) using HepaRG (AID 2283480). The essentials: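 qRT-PCR readout of CASP8 mRNA, normalized to three housekeeping genes, after 48 h chemical exposure of HepaRG cells; 8-point half-log series, top 100 uM, 0.5% DMSO vehicle. Bidirectional curve fitting against DMSO baseline.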

Read-out in test [13]: Cytochrome P450 (CYP2B6), CYP2B6 (gene 1555)
The test is described as follows: LTEA_HepaRG_CYP2B6: Life Technologies and Expression Analysis (LTEA) Assay for Cytochrome P450 (CYP2B6) using HepaRG (AID 2283481). The essentials:
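Using 48 h treatment of HepaRG cells in serum-free induction medium, concentrations spanned half-log steps from 100 uM in 0.5% DMSO vehicle. CYP2B6 mRNA induction or loss is scored by qRT-PCR against DMSO.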

Read-out in test [14]: Cytochrome P450 2C19 (Homo sapiens) (UniProt P33261)
The test is described as follows: LTEA_HepaRG_CYP2C19: Life Technologies and Expression Analysis (LTEA) Assay for CYP2C19 using HepaRG (AID 2283482). The essentials:
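Human HepaRG liver cells received test chemicals for 48 h (highest 100 uM, half-log dilutions in 0.5% DMSO). CYP2C19 mRNA induction or loss is read by multiplexed qRT-PCR and fitted in both directions versus vehicle.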

Read-out in test [15]: ATP-citrate lyase (ACLY), ACLY (gene 47)
Kind of test: LTEA_HepaRG_ACLY: Life Technologies and Expression Analysis (LTEA) Assay for ATP-citrate lyase (ACLY) using HepaRG (AID 2283466). The essentials: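 qRT-PCR readout of ACLY transcript after 48 h chemical treatment of HepaRG cells; expression normalized to three housekeeping genes. Eight-point half-log series, highest 100 uM, 0.5% DMSO vehicle. Gain or loss fitted against DMSO baseline.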

Read-out in test [16]: Cytochrome P450 (CYP24A1), CYP24A1 (gene 1591)
Kind of test: LTEA_HepaRG_CYP24A1: Life Technologies and Expression Analysis (LTEA) Assay for Cytochrome P450 (CYP24A1) using HepaRG (AID 2283478). The essentials: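 Human liver HepaRG cultures receive each chemical for 48 h across an eight-point half-log series topping at 100 uM in 0.5% DMSO. Induction or suppression of CYP24A1 mRNA is scored relative to vehicle after housekeeping-gene normalization.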

Read-out in the next test: CYP2C8 (gene 1558)
The test is described as follows: LTEA_HepaRG_CYP2C8: Life Technologies and Expression Analysis (LTEA) Assay for CYP2C8 using HepaRG (AID 2283483). The essentials: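 HepaRG (human liver line), 48 h chemical exposure, 8-pt half-log series from 100 uM, 0.5% DMSO vehicle. Readout: CYP2C8 transcript by qRT-PCR, housekeeping-normalized. Bidirectional fit vs DMSO baseline.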

Chain of Cytochrome P450 2C19 (Homo sapiens) (P33261 whole entry, looked up): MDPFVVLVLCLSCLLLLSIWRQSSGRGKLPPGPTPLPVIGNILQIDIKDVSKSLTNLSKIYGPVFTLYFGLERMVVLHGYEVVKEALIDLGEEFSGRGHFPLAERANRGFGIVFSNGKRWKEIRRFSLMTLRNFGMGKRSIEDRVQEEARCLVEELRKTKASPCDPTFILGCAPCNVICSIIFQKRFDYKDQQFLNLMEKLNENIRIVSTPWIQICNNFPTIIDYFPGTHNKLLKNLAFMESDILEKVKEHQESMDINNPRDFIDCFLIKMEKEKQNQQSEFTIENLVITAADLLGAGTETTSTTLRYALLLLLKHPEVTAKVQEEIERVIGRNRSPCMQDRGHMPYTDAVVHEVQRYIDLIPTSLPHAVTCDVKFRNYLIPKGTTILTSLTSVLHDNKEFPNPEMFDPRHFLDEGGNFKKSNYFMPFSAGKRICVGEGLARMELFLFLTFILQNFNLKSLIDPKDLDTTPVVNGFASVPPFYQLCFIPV
Chain of Caspase-3 (Homo sapiens) (P42574 whole entry, looked up): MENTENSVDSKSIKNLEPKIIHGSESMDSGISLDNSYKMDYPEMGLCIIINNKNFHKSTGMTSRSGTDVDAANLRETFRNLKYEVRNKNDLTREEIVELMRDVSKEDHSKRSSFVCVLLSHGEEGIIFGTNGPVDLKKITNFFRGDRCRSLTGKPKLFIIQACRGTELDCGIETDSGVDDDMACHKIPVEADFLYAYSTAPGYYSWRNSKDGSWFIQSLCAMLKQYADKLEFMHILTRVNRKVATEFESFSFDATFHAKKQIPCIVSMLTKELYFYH
Chain of Broad substrate specificity ATP-binding cassette transporter ABCG2 (Homo sapiens) (Q9UNQ0 whole entry, looked up): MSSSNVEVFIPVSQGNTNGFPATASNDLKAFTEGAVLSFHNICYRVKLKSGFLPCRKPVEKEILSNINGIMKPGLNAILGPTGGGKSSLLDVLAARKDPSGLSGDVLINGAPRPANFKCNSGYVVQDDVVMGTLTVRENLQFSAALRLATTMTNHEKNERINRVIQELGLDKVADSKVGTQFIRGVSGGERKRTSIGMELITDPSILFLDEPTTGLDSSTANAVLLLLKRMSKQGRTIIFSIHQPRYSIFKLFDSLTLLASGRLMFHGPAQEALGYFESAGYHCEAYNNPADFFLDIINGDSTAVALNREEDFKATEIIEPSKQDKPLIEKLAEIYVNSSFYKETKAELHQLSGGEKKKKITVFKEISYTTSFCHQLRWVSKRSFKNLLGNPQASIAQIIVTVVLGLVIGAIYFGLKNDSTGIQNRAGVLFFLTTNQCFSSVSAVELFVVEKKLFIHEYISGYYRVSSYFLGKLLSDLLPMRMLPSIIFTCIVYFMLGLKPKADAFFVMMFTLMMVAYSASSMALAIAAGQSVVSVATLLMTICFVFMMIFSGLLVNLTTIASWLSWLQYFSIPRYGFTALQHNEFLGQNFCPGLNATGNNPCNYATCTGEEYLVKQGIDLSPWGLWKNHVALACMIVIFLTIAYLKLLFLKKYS
Chain of Apoptosis regulator Bcl-2 (Homo sapiens) (P10415 whole entry, looked up): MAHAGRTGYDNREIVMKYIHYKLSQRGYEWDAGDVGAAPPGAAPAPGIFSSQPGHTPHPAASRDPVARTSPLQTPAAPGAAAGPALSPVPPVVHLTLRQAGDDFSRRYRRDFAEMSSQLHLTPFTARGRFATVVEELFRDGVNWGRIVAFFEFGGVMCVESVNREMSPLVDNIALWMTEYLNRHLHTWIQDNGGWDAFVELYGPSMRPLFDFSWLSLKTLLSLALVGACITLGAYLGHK

Regarding `C[C@]12CC[C@@H]3c4ccc(O)cc4C[C@@H](CCCCCCCCCS(=O)CCCC(F)(F)C(F)(F)F)[C@H]3[C@@H]1CC[C@@H]2O` (stereo not given in full), the AC50 in test [1] is 22.4 µM (active); in [3], 21.1 µM (active); in [5], 0.045 µM (active); with BCL2L11 (gene 10018) it was 0.0755 µM (active); in [8] it was 50 µM (active); in test [9], 0.0469 µM (active). In addition, the AC50 in test [10] is 0.0682 µM (active); in test [13], 29.9 µM (active); in test [14], 26 µM (active). Also, the outcome (in [2]; in test [4]; in [6]; in test [7]; in the test with Caspase-3 (Homo sapiens); in [11]) was inactive. In test [12], the call was inactive.

As to `CC(C)CCCCCCc1ccc(O)cc1`, the call in test [1], in test [2], in test [3], in [4], in test [5] and in test [6] was inactive. Also, the result (in test [7]; with BCL2L11 (gene 10018); in test [8]; in [9]; in [10]; in the test with Caspase-3 (Homo sapiens)) was inactive. For the same compound, the compound was classed as inactive in [11], in [12], in test [13] and in test [14].

As to `O=C(c1ccccc1)C1CCCCC1`, the result in test [1], in test [2], in test [15], in test [3], in [4] and in [5] was inactive. Besides, the call (in [7]; with BCL2L11 (gene 10018); in test [8]; in test [9]; in [10]; with Caspase-3 (Homo sapiens)) was inactive. The result (in [16]; in test [11]; in test [12]; in test [14]; with CYP2C8 (gene 1558)) was inactive. Also, the AC50 in test [13] is 25 µM (active).
